Pf growth 96h = Primary qHTS for delayed death inhibitors of the malarial parasite plastid, 96 hour incubation; P. falciparum luciferase reporter growth, 96 h; Potency, µM (series often up to 28.7 µM), for the others: at the top dose activity change, negative = inhibition, hits mostly inhibitors; 320,000 compounds, 6.9% hits; also: potency is read from the fitted curve at half-maximal effect; % is scaled to controls: 0 for no effect and ±100 for the full control effect
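Infected RBCs, 2% Hct / 0.05% parasitemia final; luciferase-reporter P. falciparum; cpd 96 h, 37 C, 5% CO2; luciferase detection reagent; luminescence.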
Cycloheximide cs = Cycloheximide Counterscreen for Small Molecule Inhibitors of Shiga Toxin; max response, %; cell reporter, cycloheximide protein synthesis inhibition counterscreen; 300,000 compounds, 12% hits; AID 2314, 2010; in the data active = max response mostly above about 13%, no sharp cut-off; inactive = mostly below about 14%; also: read at 38.3 µM for the half of the compounds with a filed dose; 0% is about no effect
LmPK inhibitor = qHTS Assay for Inhibitors of Leishmania Mexicana Pyruvate Kinase (LmPK); 290,000 compounds, 0.37% hits; Q27686; AID 1721, 2009; purified LmPK, Kinase-Glo ATP luminescence, 1 h; Potency, µM (doses to about 57.5 µM), for inactives: at the top dose activity change, negative = inhibition, usual class: inhibitors; also: potency is read from the fitted curve at half-maximal effect; % is scaled to controls: 0 for no effect and ±100 for the full control effect
Target sequence (Q27686 whole entry, looked up): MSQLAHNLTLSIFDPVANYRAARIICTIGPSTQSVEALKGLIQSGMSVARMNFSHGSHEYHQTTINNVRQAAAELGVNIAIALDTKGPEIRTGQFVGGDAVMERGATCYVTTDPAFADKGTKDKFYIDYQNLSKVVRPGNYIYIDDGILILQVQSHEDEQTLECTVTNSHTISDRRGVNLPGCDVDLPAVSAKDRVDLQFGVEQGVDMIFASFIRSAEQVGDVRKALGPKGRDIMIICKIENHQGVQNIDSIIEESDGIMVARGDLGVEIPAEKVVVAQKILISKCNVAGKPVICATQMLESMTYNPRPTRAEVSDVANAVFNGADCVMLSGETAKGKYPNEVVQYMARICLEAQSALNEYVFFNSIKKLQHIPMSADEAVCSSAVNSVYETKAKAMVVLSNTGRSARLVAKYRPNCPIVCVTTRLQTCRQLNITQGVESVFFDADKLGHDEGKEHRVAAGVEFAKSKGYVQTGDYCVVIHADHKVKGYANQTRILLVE
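Kinase-Glo luminescence read after 1 h RT reaction of 0.1 nM LmPK with 0.5 mM PEP and 0.1 mM ADP. Activity scaled between uninhibited and enzyme-free controls.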
Shiga toxin inh = A qHTS for Small Molecule Inhibitors of Shiga Toxin; 290,000 compounds, 9.2% hits; Vero cells, Shiga toxin protein synthesis inhibition reporter; inhibition, % at 38.7 µM; in the data active = inhibition mostly above about 28%, no sharp cut-off; inactive = mostly below about 43%; also: 0% is about no effect
Pf growth 48h = Primary qHTS for delayed death inhibitors of the malarial parasite plastid, 48 hour incubation; P. falciparum luciferase growth in erythrocytes, 48 h; Potency, µM (top dose mostly 28.7 µM), for the others: at the top dose activity change, negative = inhibition, actives largely listed as inhibitors; 310,000 compounds, 5.9% hits; AID 504832, 2011; also: potency is read from the fitted curve at half-maximal effect; % is scaled to controls: 0 for no effect and ±100 for the full control effect
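Growth was read as firefly luciferase luminescence after a 48 h, 37 C, 5% CO2 exposure of compounds to reporter-bearing P. falciparum cultures (0.1% parasitemia, 2% hematocrit final) in Albumax-supplemented RPMI 1640.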
* marks the source's active call; other numbers are inactive results; [ ] = dose if it differs, or a comment. In the library only some 22% were active in any assay of this set; here they are far more common. Unless noted, calls follow the shape of the dose curve; as a rule, active = well fitted inhibition curve with a large enough effect; inconclusive = small, poorly fitted or top-dose-only effect, or another doubt; inactive = no such curve, though single readings can be large or run the other way.

For Cc1ccc2[nH]c(=O)c3cc(C(=O)NCCC(C)C)sc3c2c1 the results were Pf growth 96h 10%, Cycloheximide cs -3, LmPK inhibitor -1%, Shiga toxin inh -4 and Pf growth 48h inconclusive.
`CC(C)(C)c1cc(NC(=O)Nc2ccc(Br)cc2Cl)no1` gave Pf growth 96h 13µM*, Cycloheximide cs 16*, LmPK inhibitor 0%, Shiga toxin inh 61* and Pf growth 48h -27%.
`CC(=O)NCCC(=O)NCC1(N(C)Cc2ccccc2)Cc2ccccc2C1` gave Pf growth 96h 8%, Cycloheximide cs -4, LmPK inhibitor -9%, Shiga toxin inh -6 and Pf growth 48h -4%.
For O=C(N/N=C/c1ccc(-c2cccc(C(F)(F)F)c2)o1)c1cccc(F)c1 the results were Pf growth 96h inconclusive, Cycloheximide cs 32*, LmPK inhibitor 4%, Shiga toxin inh 40* and Pf growth 48h 12µM*.
CCOC(=O)[C@H]1[C@H]2COc3ccccc3[C@@H]2N2C(=O)c3cc(F)ccc3NC(=O)[C@@]12C was read as Pf growth 96h 47% and Pf growth 48h inconclusive.
For Cc1cc(C(=O)Nc2ccccn2)no1 the results were Pf growth 96h 15%, Cycloheximide cs 23*, LmPK inhibitor -22%, Shiga toxin inh 44* and Pf growth 48h 120%.
COc1ccc(N2C(=O)c3cccc4c(N(C)CCO)ccc(c34)C2=O)cc1 was read as Pf growth 96h 22%, Cycloheximide cs 9, LmPK inhibitor 17%, Shiga toxin inh 12 and Pf growth 48h 10µM*.
Screening O=C(COC(=O)Cn1[nH]c(=O)c2ccccc2c1=O)NNC(=O)c1ccccc1 returned Pf growth 96h -7% and Pf growth 48h -16%.
`CCOC(=O)COc1cc(=O)n(CC)c2ccccc12` gave Pf growth 96h 8.3µM*, Cycloheximide cs -2, LmPK inhibitor -3%, Shiga toxin inh 38 and Pf growth 48h 17%.
For CC[C@H](C)[C@H](N)C(=O)N[C@H](C(=O)N[C@@H](CO)C(=O)N[C@@H](C)C(=O)N[C@H](C(=O)N[C@H](C(=O)NCC(=O)N[C@H](C(=O)N[C@@H](CC(C)C)C(=O)O)[C@@H](C)CC)C(C)C)C(C)C)[C@@H](C)CC the results were Cycloheximide cs -1 and Shiga toxin inh -5.
`O=C(O)c1n[nH]c2c1CC(C1CCCCC1)CC2` (stereo not given) gave Pf growth 96h 69% and Pf growth 48h -29%.
Cn1c(SCCOc2cccc(Cl)c2)nnc1-c1ccncc1 was read as Pf growth 96h inconclusive, Cycloheximide cs 8, LmPK inhibitor 1%, Shiga toxin inh 40 and Pf growth 48h inconclusive.
For O=C(Nc1nc2nccc(-c3ccccc3)n2n1)c1ccc(F)cc1 the results were Pf growth 96h 2%, Cycloheximide cs 1, LmPK inhibitor 1%, Shiga toxin inh -9 and Pf growth 48h 23%.
Screening COc1ccc(NC2=NCC(C)S2)cc1 (stereo not given) returned Pf growth 96h 45%, Cycloheximide cs 17*, LmPK inhibitor 8%, Shiga toxin inh 18 and Pf growth 48h 21%.
Screening Nc1nn(-c2ccccc2)nc1C(=O)OCc1ccccc1 returned Pf growth 96h 1%, Cycloheximide cs 27*, LmPK inhibitor 7%, Shiga toxin inh 48* and Pf growth 48h -3%.
Screening O=C(CNC(=O)c1ccc2c(=O)n3c(nc2c1)CCC3)Nc1ccc(F)c(F)c1 returned Pf growth 96h -2% and Pf growth 48h -7%.
For Cc1nc(NCCc2ccc(O)cc2)c2nnn(Cc3ccccc3)c2n1 the results were Pf growth 96h inconclusive, Cycloheximide cs -2, LmPK inhibitor -8%, Shiga toxin inh 1 and Pf growth 48h -4%.
`CN1CCN(c2ccc(NC(=O)c3cccs3)cc2)CC1` gave Pf growth 96h inconclusive, Cycloheximide cs 32*, LmPK inhibitor -9%, Shiga toxin inh 41 and Pf growth 48h 79%.
For COc1cc(NC(=O)c2cc3ccccc3cc2O)c(OC)cc1Cl the results were Pf growth 96h 1.3µM*, Cycloheximide cs 19*, LmPK inhibitor 4%, Shiga toxin inh 63* and Pf growth 48h 2.1µM*.
`Cc1ccc(C(=O)Sc2cccccc2=O)cc1` gave Pf growth 96h 2.9µM*, Cycloheximide cs 78*, LmPK inhibitor -12%, Shiga toxin inh 135* and Pf growth 48h 4.1µM*.
COc1cccc(C(=O)NCC(=O)N/N=C/c2cn[nH]c2-c2ccccc2)c1 was read as Pf growth 96h 3%, Cycloheximide cs -2, LmPK inhibitor -2%, Shiga toxin inh -15 and Pf growth 48h 3%.
O=C(O)c1cnc(-c2ccccc2)nc1Sc1ccc(Cl)cc1Cl was read as Pf growth 96h 118%, Cycloheximide cs -2, LmPK inhibitor 0%, Shiga toxin inh -5 and Pf growth 48h 12%.
C/C(=N\NC(=O)c1ccn(C)n1)c1ccco1 was read as Pf growth 96h inconclusive, Cycloheximide cs 40*, LmPK inhibitor -5%, Shiga toxin inh 85* and Pf growth 48h 121%.
COc1ccc(C(=O)Cn2nnc(-c3ccccc3F)n2)cc1 was read as Pf growth 96h 46%, Cycloheximide cs 12*, LmPK inhibitor 3%, Shiga toxin inh 3 and Pf growth 48h 33%.
`Cc1ccc2c(c1)C(=O)C(=O)N2CC(=O)Nc1ccccc1NC(=O)c1ccccn1` gave Pf growth 96h 28%, Cycloheximide cs 1, LmPK inhibitor 9%, Shiga toxin inh -4 and Pf growth 48h -4%.
For CSc1n[nH]c(NC(C)=O)n1 the results were Pf growth 96h 8%, Cycloheximide cs 0, LmPK inhibitor -7%, Shiga toxin inh -28 and Pf growth 48h 1.2µM*.
For Cc1ccc(OCC(=O)NCCO)cc1C the results were Pf growth 96h 1.3µM*, Cycloheximide cs 7, LmPK inhibitor 2% and Shiga toxin inh -1.
Screening CS(=O)(=O)Nc1ccc(C(=O)NCCSc2ccc(Cl)cc2)cc1 returned Pf growth 96h -12%, Cycloheximide cs -1, LmPK inhibitor 0%, Shiga toxin inh -7 and Pf growth 48h 7%.
`CCCCOc1ccc(-c2ncc(C(=O)O)c(C)n2)cc1` gave Pf growth 96h 24%[5.75 µM], Cycloheximide cs 28*, LmPK inhibitor -4%, Shiga toxin inh 99* and Pf growth 48h 191%.
`O=C(Cc1ccccc1)NN1C(=O)C2C(C1=O)C1C=CC2C12CC2` (stereo not given) gave Pf growth 96h inconclusive, Cycloheximide cs -1, LmPK inhibitor -2%, Shiga toxin inh -6 and Pf growth 48h -6%.
Screening CCOC(=O)N1CCC(=NNC(=O)Cn2ccc(C(F)(F)F)n2)CC1 returned Pf growth 96h inconclusive, Cycloheximide cs -5, LmPK inhibitor 3%, Shiga toxin inh 8 and Pf growth 48h 1%.
